# Experimental data: article PMC7819943, “Rice protein-binding microarrays: a tool to detect cis-acting elements near promoter regions in rice”
# In all, about 68,000 sequences were measured (“fluorescence intensity (a.u.)”: median about 9,100, highest 2% from about 16,000 on). What follows is part of a selection rich in the highest values, with near analogues and random picks from the rest.
# Target: OsWRKY34 (Oryza sativa, UniProt Q0JBA9 1-250)
# Assay: protein-binding microarray (RPBM); PBS, 2% BSA, 51.3 ng/ul salmon testes DNA, 50 uM zinc acetate, 200 nM TF, 25 C, 1 h; high values mean tight binding
# Conditions: protein: recombinant; tags: N-terminal polyhistidine and DsRed monomer fusion (pET32a); label: CyDye5-dUTP incorporated in the synthesized complementary strand; 3' TTTTT single-stranded linker to array surface; dsDNA, one strand shown
# Outline: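 Using Ni–NTA, transcription factors fused N-terminally to polyhistidine and DsRed were purified after expression in E. coli BL21-CodonPlus. These were incubated at 200 nM with a blocked, double-stranded custom Agilent array for 1 h at 25 °C in a buffer containing 50 µM zinc acetate, and the array was washed. The binding signal is per-feature fluorescence intensity (arbitrary units) on an Axon 4000B scanner.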
# OsWRKY34, sequence (Q0JBA9 entry or part of it): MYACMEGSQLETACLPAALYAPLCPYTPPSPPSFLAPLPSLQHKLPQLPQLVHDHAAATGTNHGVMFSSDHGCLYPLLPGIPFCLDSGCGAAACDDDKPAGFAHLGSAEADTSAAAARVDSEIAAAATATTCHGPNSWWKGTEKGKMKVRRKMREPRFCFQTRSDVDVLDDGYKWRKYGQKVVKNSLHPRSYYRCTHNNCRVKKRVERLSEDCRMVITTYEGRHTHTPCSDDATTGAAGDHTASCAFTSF
row,Sequence,binding signal
1,AGCTCGTGTGGTGTATGTTGTTGTGTGCTGCTAGCTAGCTCGGAGTCACCTAGTGCAG,10200 fluorescence intensity (a.u.)
2,CCCTCCGTTTCAAAATGTTTGACACCGTTGACTTTTTAATCGGAGTCACCTAGTGCAG,14900 fluorescence intensity (a.u.)
3,AATAAAGTTGGGTGGTTGGGGCGCGCGATAGGAGTAAATCCGGAGTCACCTAGTGCAG,17400 fluorescence intensity (a.u.)
4,GCTGTTATTGGTTGCTCCTCGCGGTCTCCTTTTTTGGTGACGGAGTCACCTAGTGCAG,10800 fluorescence intensity (a.u.)
5,CGGGGTGGGAGCAGGGGTCGCGCGGCGGGGTGCGGCCATGCGGAGTCACCTAGTGCAG,10100 fluorescence intensity (a.u.)
6,TTTCGAAATGTTTGACACTGTTGACTTTTTAGCACATGTTCGGAGTCACCTAGTGCAG,14200 fluorescence intensity (a.u.)
7,GGCGCTTCTAGGGTTTGGTGGGGTTCGGGCGGGCGCGCCGCGGAGTCACCTAGTGCAG,15600 fluorescence intensity (a.u.)
8,GTAGATGTCGGGTGGGATGGTTTCAGGAAAAGAAACATGACGGAGTCACCTAGTGCAG,12800 fluorescence intensity (a.u.)
9,CTCCGTTATCGTTTGACTTTCTTTTCATTAATATTTTAAACGGAGTCACCTAGTGCAG,15600 fluorescence intensity (a.u.)
10,CCTAAATGTTTGACACCGTTGACTTTTTTAAACATATTTGCGGAGTCACCTAGTGCAG,33000 fluorescence intensity (a.u.)
11,AGAGGGATGGGTGTGGGCAGCGGTGGGCGGTAAGGCACCACGGAGTCACCTAGTGCAG,9360 fluorescence intensity (a.u.)
12,ATGGATCATGGATGGCTCCCGTTGTCATTGTCGCGTCGTCCGGAGTCACCTAGTGCAG,9810 fluorescence intensity (a.u.)
13,CATGTCCAACGTTTGACCATTTGCCTTATTTAAAATTTTTCGGAGTCACCTAGTGCAG,9250 fluorescence intensity (a.u.)
14,ACGGCCTAGTTTTGGTTGAAGTTTTTGGTAGGGGTTAGTTCGGAGTCACCTAGTGCAG,12300 fluorescence intensity (a.u.)
15,GAGTAGTTCGCTTTGGCAGTATGGCATTTGTACACGCTCACGGAGTCACCTAGTGCAG,8660 fluorescence intensity (a.u.)
16,CAGACACATACCTTTCATGCTTCAACTTTTGTATGTTTGTCGGAGTCACCTAGTGCAG,8170 fluorescence intensity (a.u.)
17,CCGCCGCTCCACCGTCTCAGCCATCGCCACCGCCCGCAGCCGGAGTCACCTAGTGCAG,8400 fluorescence intensity (a.u.)
18,TCATTTCTGTGTGTGTTTTGGAGGTGGGTGAGGGTCTGTTCGGAGTCACCTAGTGCAG,9920 fluorescence intensity (a.u.)
19,AATTTTGATAGATGTGGGATGTGTTGTAATTTGTAAATTTCGGAGTCACCTAGTGCAG,8270 fluorescence intensity (a.u.)
20,TCGTGGTGGTGGTGGTGGTGGAAGTTAGGGTTTGAGGGTTCGGAGTCACCTAGTGCAG,17300 fluorescence intensity (a.u.)
21,ACTTTTAAACCCATGTTTTACCATTCATCTTAATAAAAAACGGAGTCACCTAGTGCAG,8840 fluorescence intensity (a.u.)

row,Sequence,binding signal
1,TTCCCACCGCTGCCGCTCGTCCCGTCTCACCGATCCCTCCCGGAGTCACCTAGTGCAG,10300 fluorescence intensity (a.u.)
2,TCCCAAACCCCGCGCCGCCTCTTACCGCTTCGCGTCAGCTCGGAGTCACCTAGTGCAG,8490 fluorescence intensity (a.u.)
3,GGTTTTGCAGGGCGAGGAGGGAGGGGAGGAGGGAAGGATGCGGAGTCACCTAGTGCAG,15900 fluorescence intensity (a.u.)
4,ATTGTTTTTATAGGGGAGGGGAGGCGGGATCGAGCCCGGGCGGAGTCACCTAGTGCAG,15100 fluorescence intensity (a.u.)
5,TGTGTTGGATCGGTTGGACGCGCTCACTCGGTTTGGTTTGCGGAGTCACCTAGTGCAG,9730 fluorescence intensity (a.u.)
6,GCGCCCACGAACCTTGTCTTCAAGCAATCCCACACTTCCTCGGAGTCACCTAGTGCAG,9490 fluorescence intensity (a.u.)
7,ATATGCTGTCTTTTACTTGACTTGTAGTGCAACCTTCCACCGGAGTCACCTAGTGCAG,12100 fluorescence intensity (a.u.)
8,CGCAACCCCAAGCACTGGTGTTCTACATTCAATCAATCATCGGAGTCACCTAGTGCAG,38500 fluorescence intensity (a.u.)
9,GCTGTTTCCTGGAGGTTCCATCCATGCTATCCTGTGCTCGCGGAGTCACCTAGTGCAG,8470 fluorescence intensity (a.u.)
10,ACCGTCCTCCTCGTCACCCACCAGCTCGACTTCCTCCGCACGGAGTCACCTAGTGCAG,8200 fluorescence intensity (a.u.)
11,CACCGCCGCAGCCCAAGCCCACCACCACCACCGCCGCCGCCGGAGTCACCTAGTGCAG,9060 fluorescence intensity (a.u.)
12,AGCACATAGCTAGTTAGCCACATATTATTTGATCACTAAACGGAGTCACCTAGTGCAG,8980 fluorescence intensity (a.u.)
13,TTGTGGCAATGGCGGCGGTGGCGGTGGCGGTTGGGGTGGCCGGAGTCACCTAGTGCAG,11500 fluorescence intensity (a.u.)
14,AAGGACCCGTTCTATCTGGTTTTGCGGTTGAAGGATAGAACGGAGTCACCTAGTGCAG,28000 fluorescence intensity (a.u.)
15,CTATTCTTGTGTTTTTTTCTATGTTTAATCCTATGTTTTACGGAGTCACCTAGTGCAG,16600 fluorescence intensity (a.u.)
16,CGTGGGGTGGGATCGGAAGCAGTGGAGTTGTTTTTATTATCGGAGTCACCTAGTGCAG,16500 fluorescence intensity (a.u.)
17,CCATTGTGTCATTCAGTTATTGTTACTTTCAGTTGTTCTACGGAGTCACCTAGTGCAG,12200 fluorescence intensity (a.u.)
18,TTATATGATGTTGTTGACTTTTTGACAAATGTTTAATCATCGGAGTCACCTAGTGCAG,8810 fluorescence intensity (a.u.)
19,ATATCATGTTTATTATCTTGTTATTTTGGATTAAAATATGCGGAGTCACCTAGTGCAG,9720 fluorescence intensity (a.u.)
20,TCGATTGGGGATTGGGGATTGGGGATCAGGAGGGATGGGGCGGAGTCACCTAGTGCAG,20900 fluorescence intensity (a.u.)
21,ACCTCTGCTGATTCTTCTTGCTGTTTCTTTGTTGCGCATTCGGAGTCACCTAGTGCAG,11500 fluorescence intensity (a.u.)
